Source: PubChem BioAssay
This excerpt belongs to a sample that is enriched for hits.
ST2 IL33 inh: inhibitors of human ST2 (IL1RL1) binding to IL-33, primary screen, biochemical, AlphaLISA; AID 1259354, 2018; AlphaLISA ST2-Fc/biotin-IL-33 interaction, 1 h; 2.3% of 78,000 active; inhibition, % for hits at 17 µM; Interleukin-1 receptor-like 1 (Homo sapiens), Q01638; in the data active = inhibition above about 30%
Target sequence (Q01638 whole entry, looked up): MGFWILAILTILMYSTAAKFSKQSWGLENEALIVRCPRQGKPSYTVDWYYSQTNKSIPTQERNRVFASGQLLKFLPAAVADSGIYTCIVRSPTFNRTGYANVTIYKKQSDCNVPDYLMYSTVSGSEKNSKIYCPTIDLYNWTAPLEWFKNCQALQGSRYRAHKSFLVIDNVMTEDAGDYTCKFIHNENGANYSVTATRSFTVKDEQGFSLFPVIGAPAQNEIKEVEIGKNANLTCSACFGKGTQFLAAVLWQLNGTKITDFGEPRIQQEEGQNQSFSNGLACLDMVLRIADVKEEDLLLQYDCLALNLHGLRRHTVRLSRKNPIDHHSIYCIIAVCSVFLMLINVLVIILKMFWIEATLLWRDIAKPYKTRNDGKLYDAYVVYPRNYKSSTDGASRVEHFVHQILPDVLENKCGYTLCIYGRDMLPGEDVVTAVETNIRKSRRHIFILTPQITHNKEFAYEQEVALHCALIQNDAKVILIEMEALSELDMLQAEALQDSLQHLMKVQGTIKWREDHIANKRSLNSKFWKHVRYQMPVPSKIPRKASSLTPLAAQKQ
Of the large screens only hits and unclear results are named; the others gave an inactive call; ! = not confirmed by another sample.

CC1(C)CC(CCNS(=O)(=O)C[C@]23CC[C@@H](CC2=O)C3(C)C)CC(C)(C)N1	none
CC(C)Nc1c2c(nc3ccccc13)CCC2	none
Cc1ccc(-c2ccc[nH]c2=O)c(-n2cccn2)c1	none
COc1cccc(NC(=O)NC[C@H]2O[C@@H](CO)[C@@H](O)[C@H]2N2CCN(c3ccccn3)CC2)c1	ST2 IL33 inh 36.0%
O=C(CCCn1c(=O)c2sccc2n(Cc2ccc(Cl)cc2)c1=O)NCc1ccco1	none
O=C([C@@H]1C[C@@H]1c1ccccc1)N1CCCCCC1	none
O=C(Nc1nc(-c2cc3ccccc3oc2=O)cs1)c1c(F)cccc1F	none
CCN(CC)C(=O)[C@@H](C)[C@@H]1CC[C@@]2(C)CC[C@H](NC(=O)c3cnccn3)[C@@H](C)[C@@H]2[C@H]1O	none
Cc1cc(N2CCCC2)nc(N2CCN(S(=O)(=O)c3ccccc3F)CC2)n1	none
Oc1oc(-c2ccc(Br)cc2)nc1C=Nc1ccc(Cl)cc1Cl	none
CCn1cc(CNc2nc(-c3ccc(Cl)cc3)nc3c2CNC3)cn1	none
Cc1cc(NC(=O)CSc2nc3c(c(=O)n2-c2ccccc2)SCC3)no1	none
CCCOc1ccc(C(=O)Nc2ccccc2[N+](=O)[O-])cc1	ST2 IL33 inh 39%
COCCNC(=O)c1cc2cc3cc(OC)ccc3nc2s1	none
CNS(=O)(=O)c1ccc(CN2CCOC(CC3CCCCC3)C2)cc1 (stereo not given)	none
C[C@H]1[C@@H]2[C@H]3OC(=O)[C@@H](C)[C@@H]3CC[C@@]2(C)CC[C@@H]1NC(=O)C1CC1	none
CC(C)CCC(c1ccccc1)N(C)C(=O)C1(C(N)=O)CC1 (stereo not given)	none
C=CCn1c(C)nc2c(sc3nc4c(cc32)COC(C)(C)C4)c1=O	none
COc1ccccc1-c1cc(C(=O)Nc2sc3c(c2C#N)CCCC3)no1	none
CC(=O)NC(=O)c1cc2cc(Br)ccc2oc1=Nc1ccc(C#N)cc1	ST2 IL33 inh 32.0%
COc1ccc2nc3oc(C(=O)Nc4ccc(OC)c(Cl)c4)cc3cc2c1	ST2 IL33 inh 37%
Cc1cc(C)c(S(=O)(=O)N2CCN(c3ccccc3)CC2)cc1C	none
CNc1cc(C(=O)N2CCC3(CCCN(Cc4cc(OC)ccc4F)C3)C2)ccn1 (stereo not given)	none
CCNc1ncc(C(=O)N(C)Cc2ccsc2)cn1	none
Cc1nnc2n1N=C(c1ccc(Cl)cc1)CS2	ST2 IL33 inh 39%!
COc1ccccc1CNC(=O)CN(C)C(C)c1ccon1 (stereo not given)	none
CCc1ccc(C(=O)CC2(O)C(=O)Nc3ccccc32)cc1 (stereo not given)	none
CC(C)C(NC(=O)/C(=C/c1ccc2c(c1)OCO2)NC(=O)c1ccco1)C(=O)O (stereo not given)	none
COCCOC(=O)C1=C(C)NC2=C(C(=O)C(C(=O)OC)C(C)C2)C1c1ccc(O)cc1 (stereo not given)	none
Cc1ccc(C(=O)Nc2ccccc2C)cc1	none
COc1ccc2oc(=Nc3cccc(C#N)c3)c(C(=O)NC(C)=O)cc2c1	none
Cc1cccn2c(=O)c3cc(C(=O)N4CCCCC4)n(C)c3nc12	none
O=C(Nc1ccc(F)cc1F)C1c2ccccc2C(=O)N2CCc3ccccc3C12 (stereo not given)	none
Cc1cc(N(C)C)nc(Nc2ccc(NC(=O)c3ccccc3C)cc2)n1	ST2 IL33 inh 31.0%
CCN1CCN(C(=O)c2oc3ccc(S(=O)(=O)N4CCCCCC4)cc3c2C)CC1	none
CC(C)c1cc(NC2CC(=O)N(CC(C)(C)C)C2)nc(C(F)(F)F)n1 (stereo not given)	ST2 IL33 inh 31%
O=C1CC(c2ccccc2OCc2ccccc2)c2cc3c(cc2N1)OCCO3 (stereo not given)	none
Cc1ccc(N(C(=O)c2c(F)cccc2Cl)C2C=CS(=O)(=O)C2)cc1C (stereo not given)	none
Oc1oc(-c2ccc(Cl)cc2)nc1C=Nc1ccc(Br)cc1	none
O=C(/C=C/c1ccccc1)Nc1ncc(S(=O)(=O)c2ccc([N+](=O)[O-])cc2)s1	none
Cc1sc2nc3c(C(=O)NCc4cccc(Cl)c4)cccn3c(=O)c2c1C	none
O=C(Cn1c(=O)[nH]c2ccsc2c1=O)NCCc1c[nH]c2ccccc12	none
CCCn1cc(C(=O)N2CC(Oc3ccccc3OC)C2)c(C)n1	none
O=C(c1cc(-c2ccc(Br)cc2)on1)N1CCN(Cc2ccccc2)CC1	none
O=C(c1nc(N2CCCC2)nc2c1CCCC2)N1CCN(Cc2ccc3c(c2)OCO3)CC1	ST2 IL33 inh 32%
CC(C)(Cc1ccc(F)cc1)NC(=O)c1cn2c(n1)CNCC2	none
Cc1c(Br)cc(C(=O)Nc2ccccc2F)c(C)c1C	none
O=S(=O)(NCc1nc(CCc2ccccc2)n[nH]1)c1cccs1	none
COc1ccc(CC(=O)N(C)CC2CCCN(CCc3ccccc3F)C2)cc1OC (stereo not given)	none
COc1ccc(OC)c(C2C(C#N)=C(N)OC3=C2C(=O)CC(c2ccccc2)C3)c1 (stereo not given)	none
O=C(NC1CCCN(C2CCCCCC2)C1)c1ccc2c(c1)OCCO2 (stereo not given)	none
Cc1cccc(C(=O)Nc2c3c(nn2-c2ccccc2C)CSC3)c1	none
O=C(C1CCC1)N1CCc2cc(S(=O)(=O)NC3CCCCCC3)ccc21	none
COc1ccc(Cc2n[nH]c(=O)c3ccccc23)cc1OC	none
COc1ccc2nc3oc(C(=O)NCc4cccs4)cc3cc2c1	ST2 IL33 inh 35%
COc1ccc(CNc2oc(COc3ccc(Cl)cc3)nc2C#N)cc1	none
O=C(c1ccc(N2CCC(NCC3(N4CCOCC4)CCCC3)CC2)cc1)N1CCCC(O)C1 (stereo not given)	ST2 IL33 inh 31.0%
O=[N+]([O-])c1ccccc1S(=O)(=O)Nc1ccc(Cl)c(Cl)c1	none
Cc1ccnc(NC(c2cccnc2)c2ccc3cccnc3c2O)c1 (stereo not given)	none
Cc1cccc(N2CCN(Cc3cc4c(cc3[N+](=O)[O-])OCO4)CC2)c1C	ST2 IL33 inh 37%
COc1ccc(C2CC(=O)C3=C(C2)Nc2ccccc2NC3c2ccc(N(C)C)cc2)cc1OC (stereo not given)	none
CNCC(=O)N1CCOc2c(O)cc(-c3cccnc3)cc2C1	none
COc1cccc(N2CC(NC(=O)CC(C)C)CC2=O)c1 (stereo not given)	none
COc1ccc(-c2nc3s/c(=C\c4ccc(OC)c(OC)c4)c(=O)n3n2)cc1	ST2 IL33 inh 38%
COc1ccc(CN(C)C(=O)c2cnc(-c3ccccc3)nc2)cc1	none
N#Cc1nc(COc2ccc(Cl)cc2)oc1N1CCN(Cc2ccccc2)CC1	ST2 IL33 inh 57%
COc1ccc2oc(=Nc3ccc(C(F)(F)F)cc3)c(C(=O)NC(C)=O)cc2c1	none
O=c1oc(/C=C/c2ccco2)nc2sc3c(c12)CCCCC3	ST2 IL33 inh 36%
Brc1cccc(-c2nc3cnccn3c2NC2CCCCC2)c1	none
Cc1ccc(S(=O)(=O)N2CCN(C(=O)c3ccccc3)C2)cc1[N+](=O)[O-]	none
Cc1nc2sccn2c1C(=O)N1[C@H]2CCNC[C@@H]1CC2	none
Cc1nnc(CNC(=O)C2CCC(=O)N(CCc3ccc(Cl)cc3)C2)o1 (stereo not given)	none
CCCC(C)NC(=O)c1ccc(N(C)C)cc1 (stereo not given)	none
CCn1c(/C=C/c2cccnc2)nc2ccccc2c1=O	ST2 IL33 inh 96%
CSC1=N/C(=C\c2cc(Br)ccc2OCC(=O)O)C(=O)S1	none
N#C/C(=C\c1ccccc1[N+](=O)[O-])c1nc(-c2ccc(Cl)cc2)cs1	ST2 IL33 inh 31%
COc1ccc(-c2cc(N3CCN(S(=O)(=O)c4cc(F)ccc4F)CC3)ncn2)cc1	none
Cc1cccc(CSC2=NCCN2C(=O)c2ccccc2)c1	none
Nc1nc(COc2ccccc2Cl)nc(N2CCOCC2)n1	none
Cc1sc2nc(SCC(=O)c3ccc(F)cc3)[nH]c(=O)c2c1C	none
NC(=O)C(=O)NC1CCCN(Cc2ccc(F)cc2)C1 (stereo not given)	none
COc1cccc(N2C(=O)CC(Nc3ccc(N4CCOCC4)cc3)C2=O)c1 (stereo not given)	ST2 IL33 inh 47.0%
